This note sets out measurements from PubChem BioAssay (NCATS).

The test system of one experiment is MKL-2. The experiment can be described thus: qHTS assay to identify novel small-molecules to repurpose for Merkel cell carcinoma treatment (AID 1296009). Also: nearly all actives have a fitted effect of over 60% in size. Also: potency is read from the fitted curve at half-maximal effect. The settings on record: MCC and control cell lines, CellTiter-Glo viability, 72 h; series mostly up to 46 µM. In a few lines: (§1)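 Cells were treated for 72 hr at 37 degree celsius with compounds in 8- or 11-point dose response. Viability was read by CellTiter-Glo luminescence, normalized to no-cell (cytotoxicity) and DMSO controls.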
(In qHTS, concentration-response curves come from the screen itself.)

Another experiment deals with NIH3T3. Described as above. Conditions: MCC and control cell lines, CellTiter-Glo viability, 72 h; series mostly up to 44.8 µM. A digest of the protocol:
as §1
For orientation: In ATP-based viability assays light output follows the ATP content of the culture.

Another experiment has as its system UISO. The experiment is described as above. The settings on record: MCC and control cell lines, CellTiter-Glo viability, 72 h; series mostly up to 46 µM. A digest of the protocol:
as §1

The next experiment has as its system WaGa. The experiment is described as above. The settings on record: MCC and control cell lines, CellTiter-Glo viability, 72 h; series mostly up to 46 µM. A digest of the protocol: as §1
A further experiment deals with C33A. The experiment can be described thus: Primary qHTS to identify gynecologic anti-cancer compounds using libraries of approved drugs and bioactive compounds (AID 1345084). Also: nearly all actives have a fitted effect of over 55% in size. The settings on record: Gynecologic cancer cell panel viability, ATPlite luminescence, 48 h; series mostly up to 57.5 µM. In a few lines:
(§2)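 Luminescence from the ATPlite ATP-monitoring reagent indicates viable cell number; lower signal means cytotoxicity. Cells received compound 16 h after seeding and were exposed for 48 h across five concentrations.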

A further experiment has as its system CAOV3. Described as above. Conditions: Gynecologic cancer cell panel viability, ATPlite luminescence, 48 h; series mostly up to 57.5 µM. In a few lines:
as §2

The test system of a further experiment is CASKI. The experiment is described as above. Conditions: Gynecologic cancer cell panel viability, ATPlite luminescence, 48 h; series mostly up to 57.5 µM. In a few lines: as §2
In the next experiment the test system is Es-2. The experiment is described as above. The settings on record: Gynecologic cancer cell panel viability, ATPlite luminescence, 48 h; series mostly up to 57.5 µM. In a few lines: as §2
For a further experiment, the system named is HeLa. Described as above. The settings on record: Gynecologic cancer cell panel viability, ATPlite luminescence, 48 h; series mostly up to 57.5 µM. In a few lines: as §2
The subject of a further experiment is Hek293T. The description is as above. Conditions: Gynecologic cancer cell panel viability, ATPlite luminescence, 48 h, control line for the selectivity index; series mostly up to 57.5 µM. In a few lines:
as §2

The next experiment has as its system JEG-3. The description is as above. Conditions: Gynecologic cancer cell panel viability, ATPlite luminescence, 48 h; series mostly up to 57.5 µM. A digest of the protocol:
as §2

The next experiment has as its system OV90. The description is as above. Conditions: Gynecologic cancer cell panel viability, ATPlite luminescence, 48 h; series mostly up to 57.5 µM. A digest of the protocol:
as §2

A further experiment relates to PA-1. The experiment is described as above. The settings on record: Gynecologic cancer cell panel viability, ATPlite luminescence, 48 h; series mostly up to 57.5 µM. In a few lines:
as §2

For a further experiment, the system named is SKOV3. The description is as above. The settings on record: Gynecologic cancer cell panel viability, ATPlite luminescence, 48 h; series mostly up to 57.5 µM. In a few lines: as §2
The subject of another experiment is Tov-21-G. Described as above. Conditions: Gynecologic cancer cell panel viability, ATPlite luminescence, 48 h; series mostly up to 57.5 µM. In a few lines:
as §2

Another experiment concerns Tov112D. The experiment is described as above. The settings on record: Gynecologic cancer cell panel viability, ATPlite luminescence, 48 h; series mostly up to 57.5 µM. In a few lines:
as §2

A short description of experiment [1]: Drug repurposing screens with cells derived from glioblastoma tumor samples (AID 1345199). Also: nearly all actives have a fitted effect of over 40% in size. Also: potency is read from the fitted curve at half-maximal effect. Conditions: GBM patient neurospheres viability, ATP luminescence, 48 h. In a few lines:
(§3)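 Four patient lines of CD133+ GBM neurospheres were screened at several concentrations; hits were retested in those lines plus three slower-growing GBM lines, using 48-hour treatment and ATP-based viability.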

The test system of a further experiment is astro. Described as above. The settings on record: viability, ATP luminescence, 48 h; series mostly up to 45.9 µM. A digest of the protocol:
as §3

Setting [2] is: at 45.9 µM (top of the series), tumour line B.
The mark [3] stands for this setting: at 45.9 µM (top of the series), tumour line D.
Where [4] appears, read: at 46 µM (top of the series), tumour line A.
Where [5] appears, read: at 46.1 µM (top of the series), tumour line C.

Molecules are shown by their SMILES. Records with an inconclusive call do not appear. Unmarked numbers belong to inactive results. The source made the active and inactive calls. Calls follow the shape of the dose curve; as a rule, active = well fitted curve in the direction sought with a large enough effect; inconclusive = small, poorly fitted or top-dose-only effect, or another doubt; inactive = no such curve, though single readings can be large; an effect the other way counts as inactive or inconclusive.
% is scaled to controls: 0 for no effect and ±100 for the full control effect.

With `NCCS(=O)(=O)O`, the Potency result with MKL-2, in the experiment with UISO, in the experiment with WaGa, with C33A, with CAOV3 and in the experiment with CASKI was “inactive” throughout. The Potency result with Es-2, with HeLa, in the experiment with Hek293T, in the experiment on JEG-3, with OV90 and in the experiment on PA-1 was “inactive” in each case. For the same compound, the Potency entry in the experiment on SKOV3, with Tov-21-G, with Tov112D and in the experiment on astro was “inactive” in each case. For the same compound, the compound was called inactive in the experiment with NIH3T3. For the same compound, the activity, negative = cell killing in [1] (setting [2]) is -27.3%; in experiment [1] (setting [3]), -0.425%; in experiment [1] (setting [4]), 17.9%; in experiment [1] (setting [5]) it was -20.3%.

Take `CC[N+](CC)(CC)CCOc1cccc(OCC[N+](CC)(CC)CC)c1OCC[N+](CC)(CC)CC`: the Potency result in the experiment on MKL-2, in the experiment on UISO, in the experiment with WaGa, in the experiment with C33A, with CAOV3 and in the experiment with CASKI was “inactive” each time. The Potency entry in the experiment on Es-2, in the experiment on HeLa, in the experiment with Hek293T, with JEG-3, in the experiment on OV90 and in the experiment on PA-1 was “inactive” each time. For the same compound, the Potency entry with SKOV3, in the experiment on Tov-21-G and with Tov112D was “inactive” throughout. Also, in the experiment on NIH3T3, the call was inactive. In addition, the activity, negative = cell killing in experiment [1] (setting [2]) is -15.6%; in experiment [1] (setting [3]), -21.5%; in experiment [1] (setting [4]), -28%; in experiment [1] (setting [5]), -0.854%.

In the case of `CN1CCC(=C2c3ccccc3C=Cc3ccccc32)CC1`, the Potency is 16.8 µM (active) in the experiment with MKL-2; 26.6 µM (active) in the experiment with WaGa; 3.55 µM (active) in [1] (tumour line A); 25.1 µM (active) in experiment [1] (tumour line B); 20 µM (active) in experiment [1] (tumour line D); 17.8 µM (active) in the experiment with astro. Also, the compound was called inactive with NIH3T3. For the same compound, the Potency entry with UISO, in the experiment on C33A, in the experiment with CASKI, with Es-2, with HeLa and in the experiment on JEG-3 was “inactive” throughout. Further, the Potency entry with PA-1, with SKOV3, with Tov-21-G and with Tov112D was “inactive” each time. Further, in [1] (setting [5]), the activity, negative = cell killing is -12.4%.

Regarding `Cc1ccc(C(=O)Nc2ccc(S(=O)(=O)O)c3cc(S(=O)(=O)O)cc(S(=O)(=O)O)c23)cc1NC(=O)c1cccc(NC(=O)Nc2cccc(C(=O)Nc3cc(C(=O)Nc4ccc(S(=O)(=O)O)c5cc(S(=O)(=O)O)cc(S(=O)(=O)O)c45)ccc3C)c2)c1`, the Potency result with MKL-2, in the experiment on UISO, in the experiment with WaGa, in the experiment with C33A, in the experiment with CAOV3 and in the experiment with CASKI was “inactive” throughout. Further, the Potency result in the experiment on Es-2, with HeLa, in the experiment with Hek293T, in the experiment on JEG-3, with OV90 and with PA-1 was “inactive” throughout. Also, the Potency entry in the experiment on SKOV3, in the experiment with Tov-21-G, in the experiment with Tov112D and in the experiment on astro was “inactive” each time. The result in the experiment with NIH3T3 was inactive. Also, the activity, negative = cell killing in experiment [1] (setting [2]) is -18.8%; in experiment [1] (setting [3]), -0.172%; in [1] (setting [4]), -24.3%; in experiment [1] (setting [5]) it was -24.1%.

`NC(=O)OCC(COC(N)=O)c1ccccc1`: the Potency entry in the experiment on MKL-2, in the experiment on UISO, in the experiment on WaGa, in the experiment with C33A, with CASKI and with Es-2 was “inactive” in each case. For the same compound, the Potency entry in the experiment on HeLa, in the experiment with Hek293T, in the experiment on JEG-3, with OV90, in the experiment on PA-1 and in the experiment on SKOV3 was “inactive” each time. In addition, the Potency result in the experiment with Tov-21-G, in the experiment on Tov112D and in the experiment on astro was “inactive” throughout. Moreover, the compound was called inactive in the experiment on NIH3T3. Also, the activity, negative = cell killing in experiment [1] (setting [2]) was 2.73%; in experiment [1] (setting [3]) it was -0.95%; in experiment [1] (setting [4]), -11.1%; in experiment [1] (setting [5]), 48.2%.
